Laboratory results taken from PubChem BioAssay (EPA / NIEHS).
“And” between values parts separate entries of the source, which are not always exact repeats. Equal values may be shown once. Inconclusive results are not listed. The source holds several records for some structures; these can differ, active in one and inactive in another. The source made the active and inactive calls. How the source made its calls: active means hit-call score of the fitted dose curve at least 0.9, where 1 is the maximum; inconclusive means response in the unintended direction; inactive means score below 0.9.

Assays:
[1] = biological target: mouse Peroxisome Proliferator-activated Receptor gamma (PPARg), Pparg (gene 19016) (UniProt P37238); assay: ATG_mPPARg_XSP1: Attagene TRANS-FACTORIAL Multi-Species (XSP1) HepG2 Assay for mouse Peroxisome Proliferator-activated Receptor gamma (PPARg) (AID 2283802)
mouse Peroxisome Proliferator-activated Receptor gamma (PPARg), Pparg (gene 19016), sequence (P37238 whole entry, looked up, the tested form may be a part): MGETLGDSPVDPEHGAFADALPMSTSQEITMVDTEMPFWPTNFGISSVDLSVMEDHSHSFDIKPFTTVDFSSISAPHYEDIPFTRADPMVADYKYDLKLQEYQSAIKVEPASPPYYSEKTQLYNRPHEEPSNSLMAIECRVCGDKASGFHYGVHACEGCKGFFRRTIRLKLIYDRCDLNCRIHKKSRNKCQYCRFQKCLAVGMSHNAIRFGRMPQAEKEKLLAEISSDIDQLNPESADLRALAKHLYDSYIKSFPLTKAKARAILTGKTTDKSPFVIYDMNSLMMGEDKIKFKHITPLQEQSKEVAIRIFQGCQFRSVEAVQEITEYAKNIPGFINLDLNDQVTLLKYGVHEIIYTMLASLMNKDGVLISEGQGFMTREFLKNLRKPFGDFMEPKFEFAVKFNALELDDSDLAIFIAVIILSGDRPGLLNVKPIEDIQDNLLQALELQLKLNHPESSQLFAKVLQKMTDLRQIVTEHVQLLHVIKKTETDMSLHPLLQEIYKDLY
Summary of the method: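 HepG2 cells transiently transfected with GAL4-UAS reporter units driven by mouse PPARg–GAL4 chimera; 3 nM 6-alpha-fluorotestosterone present. After 24 h dosing, reporter mRNA quantified by RT-PCR, fluorescent labelling and capillary electrophoresis; gain of signal versus DMSO.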

[2] = biological target: Nuclear receptor subfamily 1 group I member 2 (Mus musculus) (UniProt O54915); assay: ATG_mPXR_XSP1: Attagene TRANS-FACTORIAL Multi-Species (XSP1) HepG2 Assay for mouse Pregnane X Receptor (PXR) (AID 2283803)
Nuclear receptor subfamily 1 group I member 2 (Mus musculus), sequence (O54915 whole entry, looked up, the tested form may be a part): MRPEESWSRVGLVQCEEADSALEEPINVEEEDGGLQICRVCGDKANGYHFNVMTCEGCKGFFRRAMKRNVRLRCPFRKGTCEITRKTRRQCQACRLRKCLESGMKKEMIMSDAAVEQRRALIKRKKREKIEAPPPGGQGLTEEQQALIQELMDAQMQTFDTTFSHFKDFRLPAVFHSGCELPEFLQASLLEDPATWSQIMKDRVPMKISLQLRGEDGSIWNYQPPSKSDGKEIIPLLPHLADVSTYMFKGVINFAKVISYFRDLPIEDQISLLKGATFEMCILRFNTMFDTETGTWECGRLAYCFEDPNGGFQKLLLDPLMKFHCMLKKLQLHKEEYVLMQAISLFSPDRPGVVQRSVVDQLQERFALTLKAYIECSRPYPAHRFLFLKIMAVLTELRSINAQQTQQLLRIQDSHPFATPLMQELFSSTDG
Summary of the method: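 Transiently transfected HepG2 cells expressing a receptor-Gal4 chimera drive a GAL4-UAS reporter; 3 nM 6-alpha-fluorotestosterone included. Reporter mRNA read 24 h post-dose by RT-PCR and capillary electrophoresis; gain of signal relative to DMSO.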

[3] = tested on: turtle Thyroid Hormone Receptor, alpha (TRa), gene 101949057; assay: ATG_trTRa_XSP1: Attagene TRANS-FACTORIAL Multi-Species (XSP1) HepG2 Assay for turtle Thyroid Hormone Receptor, alpha (TRa) (AID 2283806)
Summary of the method: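 HepG2 cells transiently transfected with GAL4-UAS reporter units and chimeric receptor-Gal4 constructs, with 3 nM 6-alpha-fluorotestosterone present. Reporter mRNA was quantified 24 h after dosing by RT-PCR, 6-FAM labelling and capillary electrophoresis; gain of signal versus DMSO.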

[4] = biological target: zebrafish Thyroid Hormone Receptor alpha (TRa), thraa (gene 30670) (UniProt Q98867); assay: ATG_zfTRa_XSP1: Attagene TRANS-FACTORIAL Multi-Species (XSP1) HepG2 Assay for zebrafish Thyroid Hormone Receptor alpha (TRa) (AID 2283807)
zebrafish Thyroid Hormone Receptor alpha (TRa), thraa (gene 30670), sequence (Q98867 whole entry, looked up, the tested form may be a part): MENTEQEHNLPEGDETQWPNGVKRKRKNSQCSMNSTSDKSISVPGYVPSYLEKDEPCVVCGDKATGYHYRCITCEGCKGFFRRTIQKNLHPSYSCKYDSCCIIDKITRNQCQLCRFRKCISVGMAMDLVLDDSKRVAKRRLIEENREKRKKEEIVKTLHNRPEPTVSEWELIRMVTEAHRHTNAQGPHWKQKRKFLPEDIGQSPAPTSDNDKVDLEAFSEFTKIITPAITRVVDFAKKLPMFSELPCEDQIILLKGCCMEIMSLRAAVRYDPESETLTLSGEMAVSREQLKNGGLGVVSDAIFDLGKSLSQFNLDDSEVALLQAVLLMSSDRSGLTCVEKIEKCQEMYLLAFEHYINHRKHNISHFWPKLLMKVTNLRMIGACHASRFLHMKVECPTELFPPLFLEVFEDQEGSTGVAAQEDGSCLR
Summary of the method: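 HepG2 cells transiently transfected with GAL4-UAS reporter units including a zebrafish TRa–Gal4 chimera, dosed 24 h with 3 nM 6-alpha-fluorotestosterone present. Reporter mRNA quantified by RT-PCR and capillary electrophoresis; gain versus DMSO.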

[5] = biological target: human Thyroid hormone Receptor beta (TRb), THRB (gene 7068) (UniProt P10828); assay: ATG_hTRb_XSP1: Attagene TRANS-FACTORIAL Multi-Species (XSP1) HepG2 Assay for human Thyroid hormone Receptor beta (TRb) (AID 2283808)
human Thyroid hormone Receptor beta (TRb), THRB (gene 7068), sequence (P10828 whole entry, looked up, the tested form may be a part): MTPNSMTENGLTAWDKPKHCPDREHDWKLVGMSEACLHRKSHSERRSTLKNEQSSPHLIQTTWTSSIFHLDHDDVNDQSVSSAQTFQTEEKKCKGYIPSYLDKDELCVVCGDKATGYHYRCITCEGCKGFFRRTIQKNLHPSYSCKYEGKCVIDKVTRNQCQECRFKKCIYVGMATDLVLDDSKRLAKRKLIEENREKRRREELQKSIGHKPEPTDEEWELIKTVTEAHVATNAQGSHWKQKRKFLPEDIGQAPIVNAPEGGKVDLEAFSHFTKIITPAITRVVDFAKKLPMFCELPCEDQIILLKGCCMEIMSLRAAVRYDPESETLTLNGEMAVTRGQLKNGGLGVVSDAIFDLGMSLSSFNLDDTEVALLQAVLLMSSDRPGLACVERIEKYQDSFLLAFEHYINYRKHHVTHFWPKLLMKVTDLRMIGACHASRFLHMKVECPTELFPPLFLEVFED
Summary of the method: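 HepG2 cells transiently transfected with reporter units driving GAL4-UAS reporters for chimeric NR-Gal4 proteins; 24 h chemical exposure with 3 nM 6-alpha-fluorotestosterone present. Reporter mRNA quantified by RT-PCR and capillary electrophoresis, gain of signal versus DMSO.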

[6] = biological target: zebrafish Thyroid Hormone Receptor beta (TRb), thrb (gene 30607) (UniProt Q9PVE4); assay: ATG_zfTRb_XSP1: Attagene TRANS-FACTORIAL Multi-Species (XSP1) HepG2 Assay for zebrafish Thyroid Hormone Receptor beta (TRb) (AID 2283809)
zebrafish Thyroid Hormone Receptor beta (TRb), thrb (gene 30607), sequence (Q9PVE4 whole entry, looked up, the tested form may be a part): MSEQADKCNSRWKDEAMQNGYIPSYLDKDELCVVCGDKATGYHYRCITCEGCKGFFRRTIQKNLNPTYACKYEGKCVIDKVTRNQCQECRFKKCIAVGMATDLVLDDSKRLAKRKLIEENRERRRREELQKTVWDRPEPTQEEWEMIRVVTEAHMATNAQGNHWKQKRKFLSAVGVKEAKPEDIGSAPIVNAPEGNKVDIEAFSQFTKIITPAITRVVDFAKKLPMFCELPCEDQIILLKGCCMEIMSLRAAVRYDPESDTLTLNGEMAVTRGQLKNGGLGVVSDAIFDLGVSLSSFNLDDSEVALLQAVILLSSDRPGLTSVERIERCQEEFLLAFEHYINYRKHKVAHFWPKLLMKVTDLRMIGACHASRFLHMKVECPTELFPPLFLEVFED
Summary of the method: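 HepG2 cells transiently transfected with multiplexed GAL4-UAS reporter units expressing chimeric zebrafish TRb–Gal4. Dosed 24 h with 3 nM 6-alpha-fluorotestosterone present; reporter mRNA measured by RT-PCR, HpaI digestion and capillary electrophoresis; gain of signal versus DMSO.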

[7] = ATG_XTT_Cytotoxicity_XSP1: Cytotoxicity Assessment in the Attagene TRANS-FACTORIAL Multi-Species (XSP1) HepG2 Assay (AID 2283810)
Summary of the method: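 XTT viability readout taken at 24 hours post-dosing in HepG2 liver cells co-treated with 3 nM 6-alpha-fluorotestosterone. Signal loss relative to DMSO controls reflects cytotoxicity.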

[8] = ATG_M_06_XSP2: Attagene TRANS-FACTORIAL Multi-Species (XSP2) HepG2 Assay for M06 Transcription Factor (Internal Marker) (AID 2283811);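 further: hits are increases in signal above the DMSO baseline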
Summary of the method: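 HepG2 cells transiently transfected with GAL4-UAS multiple reporter units, medium containing 3 nM 6-alpha-fluorotestosterone and 1.5 nM norgestrel; reporter mRNA measured 24 hours post-dosing by RT-PCR and capillary electrophoresis. Internal background marker, gain of signal vs DMSO.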

[9] = biological target: GAL4 Transcription Factor (Internal Marker), GAL4 (gene 855828) (UniProt P04386); assay: ATG_GAL4_XSP2: Attagene TRANS-FACTORIAL Multi-Species (XSP2) HepG2 Assay for GAL4 Transcription Factor (Internal Marker) (AID 2283814);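 further: GAL4 reporter mRNA background control in MRTU transfected cells not a receptor target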
GAL4 Transcription Factor (Internal Marker), GAL4 (gene 855828), sequence (P04386 whole entry, looked up, the tested form may be a part): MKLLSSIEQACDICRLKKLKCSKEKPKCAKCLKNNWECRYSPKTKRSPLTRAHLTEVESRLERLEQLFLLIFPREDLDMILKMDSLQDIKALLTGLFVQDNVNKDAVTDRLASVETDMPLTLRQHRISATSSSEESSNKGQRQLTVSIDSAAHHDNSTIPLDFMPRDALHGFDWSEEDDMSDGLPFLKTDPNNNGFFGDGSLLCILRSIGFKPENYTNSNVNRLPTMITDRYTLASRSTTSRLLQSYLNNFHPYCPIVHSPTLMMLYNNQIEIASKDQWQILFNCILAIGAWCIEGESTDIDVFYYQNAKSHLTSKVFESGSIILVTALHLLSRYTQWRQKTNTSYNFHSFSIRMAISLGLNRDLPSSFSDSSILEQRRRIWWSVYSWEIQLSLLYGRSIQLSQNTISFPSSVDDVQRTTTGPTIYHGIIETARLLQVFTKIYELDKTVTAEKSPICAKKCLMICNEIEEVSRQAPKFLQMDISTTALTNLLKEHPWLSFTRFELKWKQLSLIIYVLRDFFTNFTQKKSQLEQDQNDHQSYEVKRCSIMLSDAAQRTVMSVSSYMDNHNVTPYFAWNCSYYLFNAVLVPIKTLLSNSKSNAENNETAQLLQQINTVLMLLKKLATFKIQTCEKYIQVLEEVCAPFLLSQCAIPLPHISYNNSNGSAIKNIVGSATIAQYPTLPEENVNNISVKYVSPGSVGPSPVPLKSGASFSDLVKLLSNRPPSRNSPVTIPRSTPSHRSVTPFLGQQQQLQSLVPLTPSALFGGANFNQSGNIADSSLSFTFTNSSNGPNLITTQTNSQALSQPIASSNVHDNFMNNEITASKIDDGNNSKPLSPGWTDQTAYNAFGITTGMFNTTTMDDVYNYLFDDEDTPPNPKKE
Summary of the method: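 HepG2 cells transiently transfected with GAL4-UAS reporter units, stimulated with 3 nM 6-alpha-fluorotestosterone plus 1.5 nM norgestrel, dosed 24 h. Reporter mRNA by RT-PCR/capillary electrophoresis; gain-of-signal fit versus DMSO, background control.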

[10] = biological target: zebrafish Estrogen Receptor (ER1), esr1 (gene 259252) (UniProt P57717); assay: ATG_zfER1_XSP2: Attagene TRANS-FACTORIAL Multi-Species (XSP2) HepG2 Assay for zebrafish Estrogen Receptor (ER1) (AID 2283816)
zebrafish Estrogen Receptor (ER1), esr1 (gene 259252), sequence (P57717 whole entry, looked up, the tested form may be a part): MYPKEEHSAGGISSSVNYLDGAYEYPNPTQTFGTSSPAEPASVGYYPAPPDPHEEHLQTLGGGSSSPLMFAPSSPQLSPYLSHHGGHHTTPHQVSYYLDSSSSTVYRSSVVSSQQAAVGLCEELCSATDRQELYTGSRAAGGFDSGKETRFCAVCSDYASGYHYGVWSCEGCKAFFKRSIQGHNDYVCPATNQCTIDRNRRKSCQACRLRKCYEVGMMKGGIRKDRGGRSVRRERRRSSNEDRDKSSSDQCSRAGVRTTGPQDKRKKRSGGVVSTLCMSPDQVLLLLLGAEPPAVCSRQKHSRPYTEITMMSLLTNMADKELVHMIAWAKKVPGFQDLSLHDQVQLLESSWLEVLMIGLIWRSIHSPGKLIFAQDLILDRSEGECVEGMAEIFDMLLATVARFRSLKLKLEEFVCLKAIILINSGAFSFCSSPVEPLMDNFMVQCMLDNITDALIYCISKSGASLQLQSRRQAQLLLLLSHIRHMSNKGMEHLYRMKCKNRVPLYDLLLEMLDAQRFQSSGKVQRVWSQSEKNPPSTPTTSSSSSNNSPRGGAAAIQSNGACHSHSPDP
Summary of the method: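 HepG2 cells transiently transfected with a GAL4-UAS reporter and a chimeric zebrafish ER1-Gal4 construct, dosed 24 h. Reporter mRNA quantified by RT-PCR, labelling, HpaI digestion and capillary electrophoresis, relative to DMSO.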

[11] = biological target: chicken Estrogen Receptor (ERa), ESR1 (gene 396099) (UniProt P06212); assay: ATG_chERa_XSP2: Attagene TRANS-FACTORIAL Multi-Species (XSP2) HepG2 Assay for chicken Estrogen Receptor (ERa) (AID 2283817);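 further: actives raise reporter signal above DMSO so AC50 reflects ER activation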
chicken Estrogen Receptor (ERa), ESR1 (gene 396099), sequence (P06212 whole entry, looked up, the tested form may be a part): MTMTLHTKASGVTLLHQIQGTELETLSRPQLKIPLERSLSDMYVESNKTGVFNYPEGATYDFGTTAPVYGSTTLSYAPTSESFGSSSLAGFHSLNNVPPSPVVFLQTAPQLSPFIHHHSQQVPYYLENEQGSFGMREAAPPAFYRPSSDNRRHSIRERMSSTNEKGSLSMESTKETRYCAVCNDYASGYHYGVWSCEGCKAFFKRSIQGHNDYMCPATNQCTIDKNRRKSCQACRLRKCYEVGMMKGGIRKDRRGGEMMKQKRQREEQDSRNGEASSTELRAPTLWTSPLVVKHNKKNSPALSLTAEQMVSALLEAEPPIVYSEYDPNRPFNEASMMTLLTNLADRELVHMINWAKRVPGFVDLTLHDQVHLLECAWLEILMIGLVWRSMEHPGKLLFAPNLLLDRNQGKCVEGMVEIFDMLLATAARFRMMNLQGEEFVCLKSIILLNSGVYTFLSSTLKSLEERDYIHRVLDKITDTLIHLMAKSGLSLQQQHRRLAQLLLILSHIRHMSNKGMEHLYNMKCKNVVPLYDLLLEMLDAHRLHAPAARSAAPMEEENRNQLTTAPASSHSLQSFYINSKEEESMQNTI
Summary of the method: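 Transiently transfected HepG2 cells expressing chimeric chicken ERa-GAL4 reporter units, dosed 24 h with 3 nM 6-alpha-fluorotestosterone and 1.5 nM norgestrel present. Reporter mRNA measured by RT-PCR and capillary electrophoresis; gain-of-signal fitted relative to DMSO.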

[12] = tested on: zebrafish Estrogen Receptor (ER2a), gene 317734; assay: ATG_zfER2a_XSP2: Attagene TRANS-FACTORIAL Multi-Species (XSP2) HepG2 Assay for zebrafish Estrogen Receptor (ER2a) (AID 2283818);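 further: hits raise reporter mRNA so AC50 reflects activation of zebrafish ER2a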
Summary of the method: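 HepG2 cells transiently transfected with GAL4-UAS reporter units and chimeric zebrafish ER2a-Gal4, exposed 24 h; medium contains 3 nM 6-alpha-fluorotestosterone and 1.5 nM norgestrel. Reporter mRNA quantified by RT-PCR, HpaI digestion, capillary electrophoresis; gain versus DMSO.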

[13] = tested on: chicken Androgen Receptor (AR), gene 422165; assay: ATG_chAR_XSP2: Attagene TRANS-FACTORIAL Multi-Species (XSP2) HepG2 Assay for chicken Androgen Receptor (AR) (AID 2283819);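 further: hits raise reporter mRNA above DMSO so potency is for activation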
Summary of the method: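 HepG2 cells transiently transfected with chicken AR–GAL4 chimeric reporter constructs, stimulated with 3 nM 6-alpha-fluorotestosterone plus 1.5 nM norgestrel, dosed 24 h. Reporter mRNA quantified by RT-PCR and capillary electrophoresis; gain of signal fitted versus DMSO.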

[14] = tested on: zebrafish Estrogen Receptor (ER2b), gene 317733; assay: ATG_zfER2b_XSP2: Attagene TRANS-FACTORIAL Multi-Species (XSP2) HepG2 Assay for zebrafish Estrogen Receptor (ER2b) (AID 2283823);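 further: fitted upward as reporter gain over DMSO so potency reflects activation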
Summary of the method: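 Cells used were HepG2, transiently transfected with chimeric nuclear receptor-Gal4 reporter units. After 24 h of chemical treatment, reporter transcripts were amplified by RT-PCR, labelled and sized by capillary electrophoresis, with induction analysed relative to DMSO.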

[15] = tested on: turtle Estrogen Receptor (ERa), gene 101933533; assay: ATG_trERa_XSP2: Attagene TRANS-FACTORIAL Multi-Species (XSP2) HepG2 Assay for turtle Estrogen Receptor (ERa) (AID 2283812);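 further: human HepG2 liver cells transiently expressing turtle ERa-Gal4 chimeric receptor; actives raise reporter signal above DMSO so AC50 reflects agonist activity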
Summary of the method: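 HepG2 cells transiently transfected with GAL4-UAS reporter units expressing turtle ERa-Gal4 chimera. Reporter mRNA measured after 24 h dosing by RT-PCR, fluorescent labelling and capillary electrophoresis; gain of signal fitted versus DMSO.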

[16] = biological target: Estrogen receptor beta (Homo sapiens) (UniProt Q92731); assay: ATG_hERb_XSP2: Attagene TRANS-FACTORIAL Multi-Species (XSP2) HepG2 Assay for human Estrogen Receptor (ERb) (AID 2283813);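 further: actives raise reporter mRNA above DMSO so AC50 reflects agonist induction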
Estrogen receptor beta (Homo sapiens), sequence (Q92731 whole entry, looked up, the tested form may be a part): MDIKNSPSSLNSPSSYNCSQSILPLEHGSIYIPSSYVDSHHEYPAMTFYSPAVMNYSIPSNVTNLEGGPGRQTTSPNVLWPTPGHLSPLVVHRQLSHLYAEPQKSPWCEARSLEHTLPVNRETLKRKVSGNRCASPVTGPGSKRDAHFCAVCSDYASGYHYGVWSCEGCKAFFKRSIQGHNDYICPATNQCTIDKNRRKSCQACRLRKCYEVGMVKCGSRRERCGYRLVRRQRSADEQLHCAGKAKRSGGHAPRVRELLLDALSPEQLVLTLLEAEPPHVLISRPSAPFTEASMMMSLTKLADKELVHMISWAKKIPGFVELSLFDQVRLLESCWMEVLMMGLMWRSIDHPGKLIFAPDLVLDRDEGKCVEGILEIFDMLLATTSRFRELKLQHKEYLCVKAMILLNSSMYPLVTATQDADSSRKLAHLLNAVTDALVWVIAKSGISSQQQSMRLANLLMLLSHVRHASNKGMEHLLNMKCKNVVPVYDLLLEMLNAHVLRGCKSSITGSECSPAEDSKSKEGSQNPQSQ
Summary of the method: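 HepG2 cells transiently transfected with GAL4-UAS reporter units and chimeric human ERb-Gal4, 24 h exposure. Reporter mRNA quantified by RT-PCR with FAM labelling, HpaI digestion and capillary electrophoresis; gain of signal versus DMSO.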

[17] = tested on: frog Estrogen Receptor (ER), gene 398734; assay: ATG_frER1_XSP2: Attagene TRANS-FACTORIAL Multi-Species (XSP2) HepG2 Assay for frog Estrogen Receptor (ER) (AID 2283821);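 further: hits raise reporter mRNA above DMSO baseline so potency means agonist or activator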
Summary of the method: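 HepG2 cells transiently transfected with GAL4-UAS reporter units expressing a chimeric frog ER-Gal4 protein; 24 h exposure. Reporter mRNA quantified by RT-PCR, fluorescent labelling and capillary electrophoresis; gain of signal fitted against DMSO baseline.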

[18] = tested on: turtle Androgen Receptor (AR), gene 101947425; assay: ATG_trAR_XSP2: Attagene TRANS-FACTORIAL Multi-Species (XSP2) HepG2 Assay for turtle Androgen Receptor (AR) (AID 2283815);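 on AC50: potency for gain of reporter signal meaning activation above DMSO baseline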
Summary of the method: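 HepG2 cells transiently transfected with GAL4-UAS reporter units for chimeric NR-Gal4 receptors; 24 h dosing in presence of 3 nM 6-alpha-fluorotestosterone and 1.5 nM norgestrel. Reporter mRNA by RT-PCR and capillary electrophoresis, gain of signal versus DMSO.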

[19] = tested on: frog Androgen Receptor (AR), gene 399456; assay: ATG_frAR_XSP2: Attagene TRANS-FACTORIAL Multi-Species (XSP2) HepG2 Assay for frog Androgen Receptor (AR) (AID 2283824);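 further: actives raise reporter signal above DMSO so AC50 reflects agonist-like induction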
Summary of the method: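 HepG2 cells transiently transfected with GAL4-UAS reporter units and frog (Xenopus laevis) AR-Gal4 chimera; reporter mRNA measured 24 h after dosing by RT-PCR and capillary electrophoresis. Gain of signal fitted relative to DMSO baseline.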

[20] = ATG_M_19_XSP2: Attagene TRANS-FACTORIAL Multi-Species (XSP2) HepG2 Assay for M32 Transcription Factor (Internal Marker) (AID 2283822)
Summary of the method: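 Internal background marker in a multi-species nuclear receptor TRANS panel: transfected HepG2 cells exposed 24 h, with 3 nM 6-alpha-fluorotestosterone and 1.5 nM norgestrel present. Readout is RT-PCR of reporter transcripts resolved by capillary electrophoresis, gain-of-signal versus DMSO.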

Measured: AC50

O=P(Oc1ccccc1)(Oc1ccccc1)Oc1ccccc1
active: [1] 6.18 µM | [2] 0.367 µM | [4] 25.4 µM | [14] 7.88 µM
not listed: [15] | [16] | [17] | [18] | [19] | [20]
inactive: all other assays above

CCCCc1ccc(O)cc1
inactive: [8]
active: [15] 2.42 µM and 3.02 µM | [16] 2.45 µM and 2.3 µM | [10] 69.6 µM and 7.15 µM | [11] 3.21 µM and 1.79 µM | [12] 6.3 µM and 1.66 µM | [17] 1.96 µM and 1.08 µM | [14] 12.5 µM and 5.32 µM

c1ccc2c(c1)Nc1ccccc1S2
inactive: [8] | [9] | [10]
active: [15] 10.7 µM and 6.48 µM | [16] 27.2 µM and 5.66 µM | [11] 11.3 µM and 4.72 µM | [12] 19 µM and 6.16 µM | [17] 14.7 µM and 13.2 µM | [14] 52.1 µM and 27.9 µM

O=S(=O)(c1ccc(O)cc1)c1ccc(O)cc1
inactive: [8] | [18] | [13] | [19]
active: [15] 2.98 µM and 2.14 µM | [16] 1.66 µM and 1.76 µM | [18] 27 µM | [10] 41.8 µM and 17.2 µM | [11] 2.24 µM and 2.5 µM | [12] 5.32 µM and 3.79 µM | [13] 27.1 µM | [17] 2.94 µM and 894 nM | [14] 6.5 µM and 3.07 µM | [19] 8.07 µM

CC(C)(C)c1ccc(O)cc1
active: [15] 6.07 µM and 4.64 µM | [10] 170 µM and 51.1 µM | [11] 4.76 µM and 6.06 µM | [17] 26.6 µM | [14] 34.3 µM and 13.7 µM
inactive: [8] | [12] | [17]

CCC(C)(C)c1ccc(O)cc1
active: [15] 4.29 µM and 1.92 µM | [16] 44.4 µM and 3.05 µM | [10] 34.1 µM and 7.34 µM | [11] 3.58 µM and 2.33 µM | [17] 25.9 µM and 2.38 µM | [14] 13.9 µM and 3.03 µM
inactive: [9] | [12] | [13] | [20]
